Here are results for 38 compounds from PubChem BioAssay AID1671192 (National Center for Advancing Translational Sciences (NCATS), 2021).

Molecules are shown by their SMILES. Records with an inconclusive call do not appear. Active and inactive are the calls of the source. Calls come from the whole dose curve; as a rule, active = well fitted curve in the direction sought with a large enough effect; inconclusive = small, poorly fitted or top-dose-only effect, or another doubt; inactive = no such curve, though single readings can be large or run the other way.

The target of the assay is Polyunsaturated fatty acid lipoxygenase ALOX15 (Homo sapiens) (UniProt P16050). The assay can be described thus: Counterscreen qHTS for inhibitors of human arachidonate 12S-lipoxygenase (ALOX12): ALOX15 Assay. The following applies: purified ALOX15 enzyme activity; series mostly up to 110 µM. The essentials: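 Xylenol orange–ferric complex formation, read as the 573 nm to 405 nm absorbance ratio, tracks product from 50 uM arachidonic acid turned over for 30 min at RT. Enzyme is 40 nM ALOX15, pH 7.5 HEPES buffer, compound-preincubated 15 min.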
Sequence of Polyunsaturated fatty acid lipoxygenase ALOX15 (Homo sapiens) (P16050 whole entry, looked up): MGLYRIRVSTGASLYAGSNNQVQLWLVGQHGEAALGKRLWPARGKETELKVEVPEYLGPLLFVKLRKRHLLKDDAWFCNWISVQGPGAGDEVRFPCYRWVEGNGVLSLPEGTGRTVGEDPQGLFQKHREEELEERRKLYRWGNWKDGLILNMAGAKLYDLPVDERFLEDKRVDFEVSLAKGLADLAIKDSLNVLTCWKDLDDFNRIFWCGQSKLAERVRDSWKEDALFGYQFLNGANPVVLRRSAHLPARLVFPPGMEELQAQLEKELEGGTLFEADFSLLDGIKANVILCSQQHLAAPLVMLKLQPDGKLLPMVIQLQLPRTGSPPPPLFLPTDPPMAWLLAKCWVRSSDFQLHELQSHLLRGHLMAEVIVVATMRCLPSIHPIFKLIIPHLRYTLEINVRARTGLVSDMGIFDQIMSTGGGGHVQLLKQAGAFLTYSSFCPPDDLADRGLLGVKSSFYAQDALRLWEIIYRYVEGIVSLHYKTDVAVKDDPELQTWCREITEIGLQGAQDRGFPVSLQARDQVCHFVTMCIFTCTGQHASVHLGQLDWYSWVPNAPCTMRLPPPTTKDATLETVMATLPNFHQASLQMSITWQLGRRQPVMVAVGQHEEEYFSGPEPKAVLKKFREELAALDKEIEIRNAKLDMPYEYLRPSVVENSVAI
A general note: A counterscreen serves to expose hits that act by an unwanted route or on another target.
`CC(=O)NCCC(=O)N1Cc2ccccc2CC2(CCCCN2CC2CCNC2)C1` (stereo not drawn): the result was inactive.

In the case of `CCN1CCCC12Cc1ccccc1CN([S+](C)(=O)[O-])C2` (stereo not drawn), the result was inactive.

As to `COc1ccc(NC2CN(C(=O)OC(C)(C)C)C2)cc1`, the compound was called inactive.

As for `O=Cc1ccccc1-c1cncc(C(=O)O)c1`, the compound was classed as inactive.

For `CCC(CO)Nc1ncnc2c1CN(C1CCCNC1)C(=O)CN2C` (stereo not drawn), the result was inactive.

Consider `CCN1CCCC12Cc1ccccc1CN(C(=O)c1ccccc1)C2` (stereo not drawn), for which the compound was classed as inactive.

Turning to `COc1ccc(NCCN2CCCC2)cc1`, the outcome was inactive.

As for `CCc1ccc(S(=O)(=O)c2nnn3c2nc(NCc2ccc(F)cc2)c2ccccc23)cc1`, the result was inactive.

Consider `COc1ccccc1C(=O)N1CCn2c(nnc2C2CCNCC2)C1`, for which the compound was classed as inactive.

Turning to `CNC(C)c1c(F)cccc1F` (stereo not drawn), the compound was classed as inactive.

As to `COc1ccc(C(=O)N2CCn3c(nnc3C3CCNCC3)C2)cc1`, the outcome was inactive.

Consider `COc1cccc([S+](=O)([O-])N2CCn3c(nn(-c4cccc(Cl)c4)c3=O)C2)c1`, for which the compound was classed as inactive.

As for `CCC(CC)Nc1ncnc2c1CN(C1CCCNCC1)C(=O)CN2C` (stereo not drawn), the result was inactive.

As to `O=C(O)c1ccc(-c2cnccn2)cc1`, the compound was called inactive.

As for `CN(c1ccccc1)C1CNC1`, the compound was classed as inactive.

Take `CCOCCNc1ncnc2c1CN(C1CCCNCC1)C(=O)CN2C` (stereo not drawn): the outcome was inactive.

Regarding `O=C(c1ccc2c(c1)OCO2)N1CCCC2(CC(c3ccccc3)=NO2)C1` (stereo not drawn), the compound was classed as inactive.

As for `COc1ccc(N(C)C2CN(C(=O)OC(C)(C)C)C2)cc1`, the result was inactive.

With `O=C(c1ccccc1)N1Cc2ccccc2CC2(CCN(CC3CCNC3)C2)C1` (stereo not drawn), the call was inactive.

As to `Cn1ncc2c(C(=O)NCCc3ccc(Cl)cc3)cc(-c3ccc([S+](C)(=O)[O-])cc3)nc21`, the compound was called inactive.

In the case of `O=Cc1ccc(-c2cncc(C(=O)O)c2)cc1`, the outcome was inactive.

In the case of `O=S(=O)(c1ccccc1)N1Cc2ccccc2CC2(CCN(Cc3cccnc3)C2)C1` (stereo not drawn), the result was inactive.

Turning to `CC(C)NC(=O)N1CNC(=O)C12CCN(C(=O)CN)CC2`, the outcome was inactive.

For the compound `O=c1n(-c2ccc(Cl)cc2)nc2n1CCN([S+](=O)([O-])c1ccccc1)C2`, the call was inactive.

Take `O=C(NC1CC1)c1cc(-c2ccccc2C(F)(F)F)nc2onc(C3CCNC3)c12` (stereo not drawn): the outcome was inactive.

In the case of `Cc1ccc(CCN2CCC3(Cc4ccccc4CNC3=O)C2)cc1` (stereo not drawn), the compound was classed as inactive.

Regarding `O=C1NCc2ccccc2CC12CCN(Cc1cc(O)cc(O)c1)CC2`, the result was inactive.

In the case of `O=C(Nc1ccc(F)cc1)c1c[nH]c2cccnc12`, the result was inactive.

`O=C1c2ccccc2CN1C1CCN(Cc2ccc(C(F)(F)F)cc2)CC1`: the outcome was inactive.

Regarding `CN1CC(=O)N(C2CCNCC2)Cc2c1ncnc2N1CCC(O)CC1`, the result was inactive.

Consider `N#Cc1ccc(CN2CC(Oc3ccc(F)cc3F)C2)cc1`, for which the compound was classed as inactive.

Turning to `COc1cccc([S+](=O)([O-])N2CCCC3(CC(c4cccnc4)=NO3)C2)c1` (stereo not drawn), the call was inactive.

Turning to `O=C1NC(=NC2CCCCC2)C2(CCN(Cc3ccc(F)cc3)C2)N1c1cccnc1` (stereo not drawn), the result was inactive.

For `COc1cccc(N2C(=O)NC(=NC3CCCCC3)C23CCCN([S+](=O)([O-])c2cccc(C(F)(F)F)c2)C3)c1` (stereo not drawn), the compound was classed as inactive.

As for `NCc1cccc(-c2cncnc2)c1`, the outcome was inactive.

Take `CC[C@@H](Nc1ncnc2c1CN(C1CCNCC1)C(=O)CN2C)c1ccccc1`: the result was inactive.

Regarding `NCc1ccc(-c2ccccn2)cc1`, the compound was classed as inactive.

As for `CCNc1ncnc2c1CN(C1CCCNC1)C(=O)CN2C` (stereo not drawn), the outcome was inactive.
